Measured values published in PubChem BioAssay.
Active and inactive are the calls of the source. Unless noted, how the calls were made is not given here.

How the values were obtained:
[1] = anti-His antibody binders, primary screen, artefact control for SMM control protein annotation, biochemical, small-molecule microarray, 635 nm fluorescence (AID 1128); conditions: anti-His Alexa647 antibody binding, higher = more signal;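 further: score merges feature fluorescence with signal-to-noise for each printed compound spot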
[2] = system: Human papillomavirus type 1a E7 protein (residues 1-88); test: HPV1a E7 small-molecule binders, primary screen, biochemical, small-molecule microarray, residues 1-88, 635 nm (AID 1129); conditions: small-molecule microarray binding, fluorescence 635 nm; higher = more signal
[3] = biological target: Focal adhesion kinase 1 (Homo sapiens) (UniProt Q05397); test: small-molecule microarray binders of FAK, primary screen, biochemical, 635/667 nm fluorescence, BSA, DTT (AID 1130); conditions: PTK2 binding, 635 nm fluorescence, higher = more signal;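 further: composite of spot emission at 667 nm and signal to noise over triplicate slides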
Focal adhesion kinase 1 (Homo sapiens), sequence (Q05397 whole entry, looked up): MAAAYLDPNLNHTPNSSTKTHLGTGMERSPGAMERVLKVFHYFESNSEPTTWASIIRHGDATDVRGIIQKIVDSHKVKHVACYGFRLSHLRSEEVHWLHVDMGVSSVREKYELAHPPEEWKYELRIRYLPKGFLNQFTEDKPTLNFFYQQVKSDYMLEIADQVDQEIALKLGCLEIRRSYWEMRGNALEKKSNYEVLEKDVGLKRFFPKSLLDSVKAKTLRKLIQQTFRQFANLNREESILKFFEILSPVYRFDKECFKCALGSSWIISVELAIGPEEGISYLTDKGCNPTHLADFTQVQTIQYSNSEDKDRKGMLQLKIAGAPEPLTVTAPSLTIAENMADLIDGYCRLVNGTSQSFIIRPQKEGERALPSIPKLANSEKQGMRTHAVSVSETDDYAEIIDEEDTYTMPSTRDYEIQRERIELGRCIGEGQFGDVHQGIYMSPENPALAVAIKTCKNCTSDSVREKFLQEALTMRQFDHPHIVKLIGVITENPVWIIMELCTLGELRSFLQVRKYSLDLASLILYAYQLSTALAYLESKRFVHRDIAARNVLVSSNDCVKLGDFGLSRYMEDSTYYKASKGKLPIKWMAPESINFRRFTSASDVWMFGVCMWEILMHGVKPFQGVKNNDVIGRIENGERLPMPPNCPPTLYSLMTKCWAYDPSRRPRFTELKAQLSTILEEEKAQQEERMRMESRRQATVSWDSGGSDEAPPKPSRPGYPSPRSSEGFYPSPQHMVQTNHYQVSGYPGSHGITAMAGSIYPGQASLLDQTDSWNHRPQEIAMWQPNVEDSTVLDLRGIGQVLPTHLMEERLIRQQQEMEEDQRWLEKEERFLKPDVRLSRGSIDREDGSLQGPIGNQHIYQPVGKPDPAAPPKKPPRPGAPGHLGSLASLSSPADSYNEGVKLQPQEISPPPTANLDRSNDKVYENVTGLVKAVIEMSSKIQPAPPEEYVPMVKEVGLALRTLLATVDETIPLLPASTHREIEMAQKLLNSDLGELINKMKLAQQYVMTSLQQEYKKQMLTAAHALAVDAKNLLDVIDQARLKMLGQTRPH

[4] = system: Fibrinogen (Alexa647-labelled); test: fibrinogen binders on compound microarrays, profiling panel, artefact control for SMM control-protein annotation, biochemical, small-molecule microarray, 635/667 nm fluorescence (AID 1131); conditions: fibrinogen-A647 binding fluorescence, higher = more signal;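 further: z-score merges 667 nm fluorescence with per-spot signal-to-noise over triplicate slides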
[5] = biological target: Follistatin (Homo sapiens) (UniProt P19883); test: follistatin binders on small-molecule microarrays, primary screen, biochemical, small-molecule microarray, 635/667 nm fluorescence (AID 1132); conditions: FST binding, 635 nm fluorescence, higher = more signal
Follistatin (Homo sapiens), sequence (P19883 whole entry, looked up): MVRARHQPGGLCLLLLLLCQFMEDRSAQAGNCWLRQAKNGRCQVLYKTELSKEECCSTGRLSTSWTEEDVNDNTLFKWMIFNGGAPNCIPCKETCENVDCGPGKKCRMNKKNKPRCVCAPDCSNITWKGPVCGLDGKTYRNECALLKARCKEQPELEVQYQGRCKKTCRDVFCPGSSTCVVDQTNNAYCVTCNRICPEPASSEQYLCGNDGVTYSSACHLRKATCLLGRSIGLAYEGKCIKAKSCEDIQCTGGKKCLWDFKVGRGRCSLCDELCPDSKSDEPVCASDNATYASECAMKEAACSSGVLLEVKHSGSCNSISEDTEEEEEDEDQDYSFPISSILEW

[6] = biological target: Fibroblast growth factor 2 (Homo sapiens) (UniProt P09038); test: FGF2 binders on small-molecule microarrays, primary screen, biochemical, small-molecule microarray, 635/667 nm fluorescence (AID 1133); conditions: small-molecule microarray binding, FGF2, fluorescence 635/667; higher = more signal
Fibroblast growth factor 2 (Homo sapiens), sequence (P09038 whole entry, looked up): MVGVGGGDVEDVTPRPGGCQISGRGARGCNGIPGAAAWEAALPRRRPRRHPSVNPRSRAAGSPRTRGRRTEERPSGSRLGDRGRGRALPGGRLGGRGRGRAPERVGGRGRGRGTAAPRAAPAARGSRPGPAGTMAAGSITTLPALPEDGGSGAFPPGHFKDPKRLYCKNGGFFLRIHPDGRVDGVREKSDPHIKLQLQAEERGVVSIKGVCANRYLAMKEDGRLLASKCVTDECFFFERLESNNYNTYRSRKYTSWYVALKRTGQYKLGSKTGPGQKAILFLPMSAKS

[7] = mitochondrial membrane potential change in A549 cells, profiling panel, cell-based, JC-1 fluorescence, basal, 24 h, 100 nL (AID 1138); conditions: higher = more signal;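 further: A549 lung adenocarcinoma cells under basal conditions with no added stimulus; test concentration not given here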
Lefty1 = Lefty1 binders on small-molecule microarrays, primary screen, biochemical, small-molecule microarray, 635/667 nm fluorescence (AID 1139); conditions: small-molecule microarray binding, fluorescence 635/667; higher = more signal
[8] = system: wheat germ agglutinin (Triticum aestivum), Alexa647-labelled; test: wheat germ agglutinin binders on compound microarrays, profiling panel, artefact control for SMM control-protein annotation, biochemical, small-molecule microarray, 635/667 nm fluorescence (AID 1140); conditions: WGA-A647 binding, 635 nm fluorescence, higher = more signal;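 further: score merges 667 nm feature emission with signal to noise over triplicate slides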
[9] = biological target: Luciferin 4-monooxygenase (Photinus pyralis) (UniProt P08659); test: firefly luciferase enzyme inhibitors, primary screen, biochemical, luminescence, purified enzyme, 2006 set (AID 1141); conditions: SteadyGlo luminescence, 30 min, higher = more signal, called active from +8 up or from −8 down;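 further: cell-free assay with purified firefly luciferase at 100 ng per well in PBS; test concentration not given here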
Luciferin 4-monooxygenase (Photinus pyralis), sequence (P08659 whole entry, looked up): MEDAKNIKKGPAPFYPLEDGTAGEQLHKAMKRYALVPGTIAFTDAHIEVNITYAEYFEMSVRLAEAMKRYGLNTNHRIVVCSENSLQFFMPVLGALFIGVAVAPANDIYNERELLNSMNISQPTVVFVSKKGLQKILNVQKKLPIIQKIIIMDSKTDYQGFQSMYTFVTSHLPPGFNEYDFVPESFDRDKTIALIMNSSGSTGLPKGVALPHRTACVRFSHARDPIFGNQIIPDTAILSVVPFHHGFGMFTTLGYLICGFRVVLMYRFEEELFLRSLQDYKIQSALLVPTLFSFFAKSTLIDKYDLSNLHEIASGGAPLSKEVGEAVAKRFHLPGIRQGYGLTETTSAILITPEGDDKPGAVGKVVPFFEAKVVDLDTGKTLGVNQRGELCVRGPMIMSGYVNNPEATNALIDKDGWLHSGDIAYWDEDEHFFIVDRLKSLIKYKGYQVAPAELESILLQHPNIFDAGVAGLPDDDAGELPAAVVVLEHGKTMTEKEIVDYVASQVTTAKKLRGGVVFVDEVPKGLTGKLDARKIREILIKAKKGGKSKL

[10] = system: Wnt5a (protein binding on small-molecule microarray); test: Wnt5a binders on small-molecule microarray, primary screen, biophysical, 635/667 nm fluorescence (AID 1142); conditions: 635 nm fluorescence, higher = more signal;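 further: fluorescence read at 667 nm with signal to noise per printed feature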
[11] = cell viability in Huh7 cells, primary screen, cytotoxicity control for HCV replication inhibitor project, CellTiter-Glo luminescence, basal, 48 h (AID 1143); conditions: Huh7 HCV replicon, higher = more signal, called active from +8 up or from −8 down;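 further: Huh7 hepatoma cells carrying a hepatitis C replication reporter with no stimulus; test concentration not given here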
[12] = P. aeruginosa biofilm formation inhibitors, primary screen, PAO1 strain, BacTiter-Glo luminescence, LB-PBS (AID 1144); conditions: 12 h, higher = more signal
[13] = CREB reporter modulators without forskolin, primary screen, cell-based, PC12, CRE-LacZ reporter, unstimulated (AID 1145); conditions: no forskolin, luminescence, 4.5 h, higher = more signal, called active from +8 up or from −8 down
[14] = CREB reporter modulators under forskolin, primary screen, cell-based, PC12, CRE-LacZ reporter, forskolin-stimulated (AID 1146); conditions: luminescence, 4.5 h, higher = more signal, called active from +8 up or from −8 down;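 further: PC12 cells with 6xCRE LacZ reporter stimulated by forskolin 10 µM; beta-galactosidase reporter signal reflecting CREB driven transcription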
[15] = biological target: Streptavidin (Streptomyces avidinii) (UniProt P22629); test: streptavidin binders on small-molecule microarray, primary screen, artefact control for SMM compound annotation, biophysical, 635/667 nm fluorescence (AID 1147); conditions: streptavidin binding, higher = more signal;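 further: signal reflects streptavidin binding to arrayed compounds as a control protein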
Streptavidin (Streptomyces avidinii), sequence (P22629 whole entry, looked up): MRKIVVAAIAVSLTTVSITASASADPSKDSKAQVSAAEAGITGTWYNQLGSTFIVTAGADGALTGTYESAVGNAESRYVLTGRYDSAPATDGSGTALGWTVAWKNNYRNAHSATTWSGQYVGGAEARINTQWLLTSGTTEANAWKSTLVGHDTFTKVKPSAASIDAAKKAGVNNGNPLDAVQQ

[16] = small-molecule binders of probe aInhba, primary screen, biochemical, small-molecule microarray, 635/667 nm fluorescence (AID 1148); conditions: higher = more signal;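 further: score merges 667nm spot fluorescence with signal-to-noise for antibody binding to printed compounds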
Torsin-1A (Homo sapiens) [17] = biological target: Torsin-1A (Homo sapiens) (UniProt O14656); test: torsin A binders from cell lysate, primary screen, small-molecule microarray, wild-type, 635/667 nm (AID 1149); conditions: COS7 hTOR1A-WT lysate, 635 nm fluorescence, higher = more signal
Torsin-1A (Homo sapiens), sequence (O14656 whole entry, looked up): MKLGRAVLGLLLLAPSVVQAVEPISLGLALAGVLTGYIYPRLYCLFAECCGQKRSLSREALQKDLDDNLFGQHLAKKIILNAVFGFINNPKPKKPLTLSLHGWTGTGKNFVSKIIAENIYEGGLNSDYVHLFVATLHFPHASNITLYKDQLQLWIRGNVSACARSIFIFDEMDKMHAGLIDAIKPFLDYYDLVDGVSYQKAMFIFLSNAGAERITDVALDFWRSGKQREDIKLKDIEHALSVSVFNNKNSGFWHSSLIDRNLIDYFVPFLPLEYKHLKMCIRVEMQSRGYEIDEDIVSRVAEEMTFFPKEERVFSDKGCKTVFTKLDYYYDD

Torsin-1A (Homo sapiens) [18] = biological target: Torsin-1A (Homo sapiens) (UniProt O14656); test: small-molecule binders of mutant TOR1A in lysate, primary screen, cell lysate, small-molecule microarray, COS7 lysate, 635/667 nm fluorescence (AID 1150); conditions: COS7 hTOR1A mutant lysate, 635 nm fluorescence, higher = more signal;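 further: score pools 667 nm emission and signal to noise measuring lysate protein binding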
[19] = system: Sonic hedgehog protein (Shh); test: small-molecule binders of Shh protein, primary screen, biochemical, small-molecule microarray, 635/667 nm fluorescence (AID 1151); conditions: small-molecule microarray binding, 635 nm fluorescence; higher = more signal;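 further: Shh protein binding to compounds spotted on small-molecule microarray slides; score combines spot fluorescence intensity with signal-to-noise across triplicate slides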

Row | SMILES | composite z-score [1] | composite z-score [2] | composite z-score [3] | composite z-score [4] | composite z-score [5] | composite z-score [6] | z-score [7] | composite z-score (Lefty1) | composite z-score [8] | z-score [9] | composite z-score [10] | z-score [11] | z-score [12] | z-score [13] | z-score [14] | composite z-score [15] | composite z-score [16] | composite z-score (Torsin-1A (Homo sapiens) [17]) | composite z-score (Torsin-1A (Homo sapiens) [18]) | composite z-score [19]
1 | C=CCN1C(=O)[C@]2(O[C@H](CCO)[C@@H]([Si](C)(C)c3ccc(OC)cc3)[C@@H]2C)c2ccccc21 | 0.0171 | 0.745 | -0.0378 | 0.641 | -0.862 | -0.14 | -1.83 | 0.058 | 0.134 | -0.43 (inactive) | -0.381 | -8 (inactive) | -0.566 (inactive) | 19.5 (active) | -3.3 (inactive) | -0.652 | -0.209 | -0.958 | -0.0259 | -1.12
2 | CCCCC(=C=CC[C@@H](O)c1cccc(OCCO)c1)C[C@@H](O)COCc1ccccc1 | 0.457 | -0.122 | 0.116 | 0.982 | -0.211 | -0.178 | 0.732 | -0.0843 | 0.498 | -1.88 (inactive) | -0.225 | -2.51 (inactive) | -0.279 (inactive) | 6.81 (inactive) | -0.731 (inactive) | -0.577 | -0.05 | -0.387 | -0.444 | 0.362
3 | C=CCN1C(=O)[C@]2(O[C@H](CCn3cc([C@H](O)c4ccccc4)nn3)[C@@H]([Si](C)(C)c3ccc(OC)cc3)[C@@H]2C)c2cc(N3C(=O)c4cccc5cccc3c45)ccc21 | 0.72 | 0.268 | 0.33 | 0.182 | -0.167 | 0.102 | 1.01 | 0.102 | 0.453 | -0.719 (inactive) | 0.0898 | -6.26 (inactive) | -0.774 (inactive) | 9.81 (active) | -0.745 (inactive) | 0.633 | -0.255 | -0.439 | 1.18 | 0.204
4 | COc1cccc(C[C@H]2C[C@@H](CO[Si](C(C)C)(C(C)C)C(C)C)N3C(=O)[C@@]4(C(C)=O)O[C@@]23[C@@H]2C(=O)N(C)C(=O)[C@@H]24)c1 | -0.265 | 0.681 | 0.0669 | 0.529 | 0.897 | 1.25 | 0.189 | 1.4 | 0.326 | 0.768 (inactive) | 0.0121 | -2.38 (inactive) | 0.333 (inactive) | 0.222 (inactive) | -0.065 (inactive) | 0.0285 | 0.2 | 0.241 | 0.0185 | 1.3
5 | CN(C)CCCCNC(=O)[C@H]1C[C@H]2C(=O)NCC(=O)N2[C@H]1c1cccc(OCCO)c1 | 0.465 | -0.74 | -0.539 | -1.59 | 0.991 | 0.817 | 0.411 | 0.748 | 0.169 | 1.59 (inactive) | 0.133 | 0.344 (inactive) | -0.254 (inactive) | -0.398 (inactive) | 0.586 (inactive) | -1.04 | -0.202 | 0.0774 | -0.0032 | 2.19
6 | C=CCOC(=O)[C@H]1[C@@H]2C(=O)O[C@@H](c3ccccc3)[C@@H](c3ccccc3)N2[C@@H](c2ccc(OCCOC(=O)[C@@H]3C[C@@H]4C(=O)N[C@@H](Cc5ccccc5)C(=O)N4[C@@H]3c3ccc(O)cc3)cc2)[C@]12C(=O)Nc1ccccc12 | 1.78 | 1.19 | 1.53 | 0.911 | 1.32 | 1.33 | -1.15 | 0.948 | 1.2 | -0.497 (inactive) | 0.5 | 0.247 (inactive) | -0.661 (inactive) | 0.679 (inactive) | -0.158 (inactive) | 0.537 | -0.0762 | 0.83 | 0.8 | 1.03
7 | O=c1cccc(-c2ccccc2C(F)(F)F)o1 | -0.602 | 0.389 | -0.0583 | -2.29 | -0.547 | -0.661 | -0.074 | -0.599 | -0.861 | 1.24 (inactive) | 0.297 | -0.121 (inactive) | 0.0176 (inactive) | -0.471 (inactive) | -0.12 (inactive) | -0.318 | 0.763 | 0.242 | 0.0563 | -0.999
8 | O=C(NCCO)C1=C[C@H](Oc2ccccc2I)[C@@H](O)[C@H](NCc2ccc(F)cc2)C1 | -0.223 | -1.23 | -0.279 | -2.27 | 1.31 | 0.795 | -0.697 | 1.45 | -1.25 | 0.243 (inactive) | 0.273 | -2.8 (inactive) | 0.148 (inactive) | 4.56 (inactive) | 0.925 (inactive) | -0.743 | -0.197 | 0.693 | 1 | 2.08
9 | NC(=O)N1C(=O)C2C(C1=O)C1C=C(CCCO)C2C(c2ccc(CN3CCCC3)cc2)N1Cc1cccc(OC(F)(F)F)c1 (stereo not given) | 0.22 | 0.429 | 0.102 | 0.33 | 1.05 | 0.532 | 1.39 | 1.38 | 0.0168 | -0.84 (inactive) | 0.232 | -0.596 (inactive) | 0.963 (inactive) | 0.494 (inactive) | -0.679 (inactive) | -0.157 | -0.0736 | 0.094 | 0.462 | 1.86
